# Measured values: PubChem BioAssay (NCI)
# The panel holds about 83,000 compounds, 20% with a hit somewhere; the sample as a whole holds those more often.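 Assay: single dose, 48 h. Readout: percent growth (0 = no net growth; negative = cell death). Active: <10.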 Values without a mark were called inactive. Calls of active or inactive are those of the source.
# Columns and labels:
# Assay in all cases: NCI-60 one-dose screen, 48 h (100 = growth as untreated, 0 = no growth, -100 = all killed)
# Settings in all cases: 10 µM unless noted
# NCI-H23 lung = tested on: NCI-H23 lung
# NCI-H226 lung = tested on: NCI-H226 lung
# NCI-H322M lung = tested on: NCI-H322M lung
# HOP-62 NSCLC = tested on: HOP-62 NSCLC
# HOP-92 NSCLC = tested on: HOP-92 NSCLC
# NCI-H522 lung = tested on: NCI-H522 lung
# A549/ATCC NSCLC = tested on: A549/ATCC NSCLC
# 786-0 renal = tested on: 786-0 renal
# COLO 205 colon = tested on: COLO 205 colon
# DU-145 prostate = tested on: DU-145 prostate
# K-562 leukemia = tested on: K-562 leukemia
# MALME-3M melanoma = tested on: MALME-3M melanoma
# MDA-MB-231 breast = tested on: MDA-MB-231 breast
# SF-268 CNS = tested on: SF-268 CNS
# SF-295 CNS = tested on: SF-295 CNS
# SF-539 CNS = tested on: SF-539 CNS
# UACC-257 melanoma = tested on: UACC-257 melanoma
# M14 melanoma = tested on: M14 melanoma
# NCI-H460 lung = tested on: NCI-H460 lung
# RXF 393 renal = tested on: RXF 393 renal
Structure (SMILES),growth (NCI-H23 lung),growth (NCI-H226 lung),growth (NCI-H322M lung),growth (HOP-62 NSCLC),growth (HOP-92 NSCLC),growth (NCI-H522 lung),growth (A549/ATCC NSCLC),growth (786-0 renal),growth (COLO 205 colon),growth (DU-145 prostate),growth (K-562 leukemia),growth (MALME-3M melanoma),growth (MDA-MB-231 breast),growth (SF-268 CNS),growth (SF-295 CNS),growth (SF-539 CNS),growth (UACC-257 melanoma),growth (M14 melanoma),growth (NCI-H460 lung),growth (RXF 393 renal)
CN1CCN(c2ccc(NC3=C(Cl)C(=O)c4ncccc4C3=O)cc2C#N)CC1,51%,94%,103%,103%,-61.4% (active),-56.9% (active),110%,85.5%,57.6%,86.9%,2.83% (active),-69.4% (active),-4.9% (active),85.3%,115%,91.6%,-46.5% (active),54%,,
CS(=O)(=O)Nc1cc(-c2ccc3ncnc(Nc4ccc5[nH]ncc5c4)c3c2)cnc1Cl,86%,75%,74.1%,55.2%,0.913% (active),60.6%,91.8%,79.6%,81.7%,82.4%,90.1%,60.9%,79.5%,53.8%,88%,67.7%,35.4%,80.8%,,
COc1ccc(Cn2nc(-c3cc(OC)c(OC)c(OC)c3)c3c2CCc2cnoc2-3)cc1OC,62.4%,84.5%,75.9%,57.2%,33.3%,15.2%,52.2%,66.5%,74.4%,76.1%,18.9%,78%,52.7%,68%,47.6%,37.7%,75.8%,61.7%,,
CC[C@@]12C=CCN3CC[C@]4(c5cc(NC(=O)COc6cc(OCC(=O)Nc7cc8c(cc7OC)N(C)[C@H]7[C@@](O)(C(=O)OC)[C@H](OC(C)=O)[C@]9(CC)C=CCN%10CC[C@]87[C@@H]%109)cc7oc(-c8ccccc8)cc(=O)c67)c(OC)cc5N(C)[C@@H]4[C@](O)(C(=O)OC)[C@H]1OC(C)=O)[C@H]32,0.327% (active),23.7%,45.9%,17.3%,33.9%,-27.7% (active),51.7%,41.4%,40.2%,30.3%,45.6%,111%,4.69% (active),-1.19% (active),71.3%,89.3%,103%,50.4%,,
CC(C)Sc1nc(NN)c(C#N)c(-c2ccccc2)n1,100%,100%,91.1%,102%,83.5%,94.7%,102%,97.8%,114%,108%,101%,95.7%,99.3%,100%,98.7%,89.9%,102%,108%,,
COc1ccc(C2CC(c3cccc(Nc4ccncc4)c3)=NN2c2ccc(Cl)cc2)cc1 (configuration not stated),83%,88.8%,73.7%,25.3%,51.5%,-23% (active),35.9%,102%,-65.9% (active),23.6%,0.0732% (active),-49.9% (active),40.6%,62.1%,53.9%,76.4%,12.6%,100%,,
CN(C)Cc1c(-c2ccccc2)[nH]c2ccccc12,88.7%,106%,114%,80.3%,96.4%,82.5%,80.3%,90%,107%,113%,107%,128%,102%,92.1%,92.7%,106%,99.3%,82.6%,,
Brc1ccc(C2CC(c3cccc(Nc4ccncc4)c3)=NN2c2ccccc2)cc1 (configuration not stated),85.6%,95%,87.3%,77.2%,62.5%,87.4%,54.7%,90.2%,0.175% (active),88.7%,4.05% (active),66.7%,84.4%,103%,89%,84.4%,84%,101%,,
CC(=O)N1c2ccccc2NC2=C(C(=O)N(Cc3ccccc3)C2(C)C)C1c1ccco1 (configuration not stated),20.9%,,44.6%,33.1%,21.1%,21.8%,22%,21.4%,16.8%,7.82% (active),12.6%,69.9%,9.25% (active),42.7%,-0.752% (active),-17.9% (active),77.6%,-13.6% (active),4.83% (active),-11.7% (active)
COc1cc(NCC(O)CN(CC(C)C)C2CCCC2)c2ncccc2c1 (configuration not stated),77.6%,94.3%,110%,86.5%,73.8%,70.6%,66.1%,89.3%,97%,98.4%,73.2%,147%,66.8%,82.7%,92.2%,99.8%,85.5%,95.8%,,
C[C@@H]1CN(Cc2ccc(/C=C/c3n[nH]c4ccc5nc(-c6cn[nH]c6C(F)(F)F)c6c(c5c34)CCCC6)cc2)C[C@H](C)O1,31.9%,45.3%,45.1%,36.7%,41.4%,21%,25.3%,26.6%,1.61% (active),27.7%,10.4%,41.2%,12.9%,36.5%,38.4%,7.28% (active),75.5%,18.9%,,
COc1ccc(C(O)c2cc3c(N)c(C(=O)Nc4cccc(Br)c4C)sc3nc2C)cc1 (configuration not stated),32.1%,56.9%,46.1%,36.5%,61.5%,-32.7% (active),20.5%,37.6%,-7.14% (active),9.81% (active),5.92% (active),47.3%,5.97% (active),30.1%,18.5%,-3.14% (active),47.8%,18.9%,,
Cc1c2c(cc[n+]1Cc1ccccc1)c1ccc(OCC3CCCCC3)cc1n2CC1CCCCC1,-76.7% (active),-89.1% (active),-83.2% (active),-95% (active),-85.6% (active),-84.5% (active),-93.1% (active),-91.3% (active),-95.2% (active),-100% (active),-45.9% (active),-70.3% (active),-92% (active),-98.7% (active),-92.8% (active),-85.2% (active),-92.4% (active),-84.6% (active),,
O=C1Nc2c(ccc(Cl)c2Cl)/C1=C/c1ccccn1,81.5%,93.5%,93.4%,88.5%,66.2%,71%,,12.5%,108%,104%,,85.5%,84.7%,84.8%,107%,92.8%,-20.9% (active),69.9%,,
O=C(NNc1nc(Cl)nc(N2CCN(C(c3ccccc3)c3ccccc3)CC2)n1)c1ccccc1,-9.53% (active),,32%,47.6%,52.2%,-68.3% (active),98.7%,70.5%,24.1%,46.6%,-38.8% (active),-14.4% (active),-54.3% (active),63.1%,92.3%,-33% (active),-1.56% (active),10.5%,86.3%,-47.1% (active)
COc1ccc(-c2nc3sccn3c2/C=C/C(=O)c2cc(OC)c(OC)c(OC)c2)cc1,59.9%,,69.4%,79.1%,-1.77% (active),5.02% (active),60.4%,78.3%,79.2%,75.7%,44.2%,53.3%,52.8%,67.4%,54.6%,53%,69.1%,63.6%,47%,
CC1(C)CC[C@]2(C(=O)NCC#CCN3CCOCC3)CC[C@]3(C)C(=CC[C@@H]4[C@@]5(C)Cc6c([nH]c7ccccc67)C(C)(C)[C@@H]5CC[C@]43C)[C@@H]2C1,95.9%,,96.1%,98.1%,79.8%,85.2%,72%,92.7%,30.5%,103%,65.3%,95%,91.4%,87.7%,79.7%,107%,47.5%,80.7%,90.1%,98.6%
